AMA1-RON2 inh – disrupts binding of P. falciparum AMA1 to RON2; AlphaScreen AMA1-biotinylated RON2 peptide binding; Potency, µM (doses to about 58.2 µM), for inactives: at the top dose activity change, negative = inhibition, hits mostly inhibitors; 360,000 compounds, 0.2% hits; AID 720542; active = well fitted inhibition curve with a large enough effect; inconclusive = small, poorly fitted or top-dose-only effect; inactive = no such curve, though single readings can be large or run the other way;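 also: potency is read from the fitted curve at half-maximal effect; 0% = vehicle wells and -100% = peptide control; nearly all actives have a fitted effect of over 45% in size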
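AMA1 (3D7) with his tag at 25 nM final met compounds first, then biotinylated RON2 peptide at 25 nM; detection used donor plus acceptor beads, 10 µg/mL apiece, read by AlphaScreen after 30 min at room temperature.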
LASV entry inh – inhibitors of Lassa virus binding or cell entry. Lassa virus pseudotype entry inhibition, cell reporter. Potency, µM (top dose mostly 37.9 µM), inactives show at the top dose activity change, negative = inhibition, most hits filed as inhibitors. 300,000 compounds, 1.2% hits. AID 540256; calls by dose curve; tested in HEK293 cells; also: potency is read from the fitted curve at half-maximal effect; % is scaled to controls: 0 for no effect and ±100 for the full control effect; nearly all actives have a fitted effect of over 50% in size
CHX counter – counter-screen for Shiga toxin inhibitors: cycloheximide protein synthesis inhibition; cell reporter, cycloheximide protein synthesis inhibition counterscreen; max response, %; 300,000 compounds, 12% hits; AID 2314; in the data active = max response mostly above about 13%, no sharp cut-off; inactive = mostly below about 14%; also: read at 38.3 µM for the half of the compounds with a filed dose; 0% is about no effect
MARV entry inh – inhibitors of Marburg virus binding or cell entry. 300,000 compounds, 1.8% hits. Marburg virus pseudotyped entry inhibition, cell reporter. Potency, µM (series often up to 37.8 µM), for inactives: at the top dose activity change, negative = inhibition, hits mostly inhibitors; calls by dose curve; tested in HEK293 cells; also: potency is read from the fitted curve at half-maximal effect; % is scaled to controls: 0 for no effect and ±100 for the full control effect
Shiga toxin inh – inhibitors of Shiga toxin in Vero cells | 290,000 compounds, 9.2% hits | Vero cells, Shiga toxin protein synthesis inhibition reporter | inhibition, % at 38.7 µM | AID 2315; in the data active = inhibition mostly above about 28%, no sharp cut-off; inactive = mostly below about 43%; also: 0% is about no effect
The depositor's hits bear a star; ? = inconclusive; nt = no result given; ! = not confirmed by another sample; [ ] = remark or other dose. Only a selection was taken, and hits are over-represented in it overall.

SMILES	AMA1-RON2 inh	LASV entry inh	CHX counter	MARV entry inh	Shiga toxin inh
O=C(Nc1nc2c(F)cc(F)cc2s1)c1ccco1	13.8%	nt	36.6*	nt	38.2*
CC1=C(c2ccccc2)SC2=NCCN21	0.0%	nt	-2.6	nt	-14.9
Cc1cccc(C)c1-n1nnnc1C1(C)CCC(=O)N1CCc1ccc(O)cc1 (centres undefined)	5.5%	nt	nt	nt	nt
N#CCCN(Cc1ccccc1)C(=O)CCC(=O)c1ccc(F)cc1	0.9%	nt	nt	nt	nt
CCc1ccc(CNC(=O)CN2C(=O)c3cccnc3Oc3ccc(C)cc32)cc1	nt	-29.9%[46.1 µM]	nt	nt	nt
CC(=O)Nc1ccc2nc(-c3ccc(Br)o3)[nH]c2c1	-6.2%	?	55.4*	4.2%	58.0*
Cc1ccc(C2CC(C(F)(F)F)n3nc(C(=O)NCc4c(C)nn(C)c4C)c(Cl)c3N2)cc1 (centres undefined)	-15.5%	?	-3.4	11.6µM*!	-1.2
COc1ccc(NCc2cc3ccc(OC)cc3n(CC(=O)Nc3cccc(OC)c3)c2=O)cc1	nt	-5.2%[46.1 µM]	nt	nt	nt
CC1=NN(c2ccccc2)C(=O)/C1=C\c1c(C)[nH]n(-c2ccccc2)c1=O	-10.5%	15.1%	5.6	-10.3%	-4.5
CC1CC1c1ccc(/C=C(\C#N)C(=O)Nc2ccccc2Cl)o1 (centres undefined)	-10.2%	10.6%	51.7*	?	30.1*
O=C(/C=C/c1ccc(O)cc1)OC[C@H]1O[C@@H](Oc2c(-c3ccc(O)cc3)oc3cc(O)cc(O)c3c2=O)[C@H](O)[C@@H](O)[C@@H]1O	nt	nt	-3.8	nt	13.0
CCCCCC(=O)NNC(=O)c1ccc(-c2ccccc2)cc1	2.9%	7.2%	6.6	16.9%	6.0
O=C(CCc1ccccc1)Nc1nc2c(F)cc(F)cc2s1	8.7%	-0.4%	45.4*	0.4%	112.8*
COc1ccc(N=Cc2ccc(-c3ccccc3)o2)cc1	?	-13.7%	16.3*	3.2%[14.2 µM]	11.0
CN1C(=O)S/C(=C\c2ccc(-n3cncn3)cc2)C1=O	0.0%	nt	9.2	nt	10.4
CN(Cc1ccccc1)C(=O)CCC(=O)N(C)Cc1ccccc1	0.6%	6.3%	32.4*	-17.4%	113.3*
O=C(CCl)N(Cc1ccccc1)c1ccccc1	-3.6%	?	26.0*	16.4µM*	6.4
CC(C)(C)c1ccc(C(=O)N2CCOC23CCCCC3)cc1	24.4%	nt	nt	nt	nt
O=C(O)/C=C/C(=O)NCCC1=CCCCC1	-3.3%	nt	-1.1	nt	-10.8
C[C@@H](C(=O)NCCc1ccccc1)N1C(=O)N2CCc3c([nH]c4ccccc34)[C@@]2(C)C1=O	-24.7%	nt	19.2*	nt	20.6*
CCOc1cc(OCC)cc(C(=O)N2CCC[C@@H]2C(=O)N2CCC[C@@H]2C(=O)NCc2ccccc2Cl)c1	0.0%	nt	nt	nt	nt
CN(Cc1ccccc1)C(=O)COC(=O)c1ccc(Cl)cc1N	3.0%	1.5%	28.7*	?	46.5
C[C@H]1c2cccc(O)c2C(O)=C2C(=O)[C@]3(O)C(O)=C(C(N)=O)C(=O)C(N(C)C)[C@@H]3[C@@H](O)C21 (some centres undefined)	nt	nt	nt	7.6%	nt
O=[N+]([O-])c1ccc(N/N=C2\CC3CC=CC23)cc1 (centres undefined)	3.8%	nt	41.6*	nt	81.7*
Cc1cccc(-n2c(C)cc(C(=O)NC3CCCCC3)c2C)c1	-7.9%[11.6 µM]	?	94.1*	?	85.1*
SMILES	AMA1-RON2 inh	LASV entry inh	CHX counter	MARV entry inh	Shiga toxin inh
O=C(Nc1nc2c(F)c(F)c(F)cc2s1)c1ccco1	14.7%	-21.1%[46.1 µM]	29.4*	?	103.0*
C[C@H]1c2cccc(O)c2C(O)=C2C(=O)[C@]3(O)C(O)=C(C(N)=O)C(=O)[C@@H](N(C)C)[C@@H]3[C@@H](O)[C@@H]21	?	11.1%	10.5*!	4.3%	-5.5
O=C(COC(=O)CC1CC2CCC1C2)NCc1ccc(F)cc1 (centres undefined)	-21.3%	?	nt	-17.0%[46.1 µM]	nt
CCc1ccc(NC(=O)c2sc3nc(C)c(Cl)c(C)c3c2NC(=O)c2ccccc2OC)cc1	nt	4.1%[46.1 µM]	nt	-0.7%[46.1 µM]	nt
O=C(Nc1ccc(-c2nc3c(ccc4ccccc43)o2)cc1)c1ccco1	-14.3%	?	26.1*	?	29.3
O=[N+]([O-])c1ccc(-c2ccc(/C=N/O)o2)cc1	-4.8%	?	33.3*	?	108.8*
COc1ccc(OC)c(C2C(C(=O)Nc3ccc(C)cc3)=C(C)Nc3nnnn32)c1 (centres undefined)	nt	29.9%[46.1 µM]	nt	nt	nt
O=C(CN1CCN(Cc2ccc(Cl)cc2)C1=O)NCCCN1CCN(c2ccc(F)cc2)CC1	-2.8%	-23.3%	-3.1	13µM*	-9.4

From PubChem BioAssay
